Records with an inconclusive call do not appear. Active and inactive are the calls of the source. Cut-off read from the data, not from the text of the source, unless noted: active = inhibition above about 80%; inactive = the rest.
What was measured:
[1] = viability loss in pontine glioma line – cell-based, SU-DIPG-XVII, MIPE5.0, CellTiter-Glo, qHTS, dose response (AID 1347060; cut-off not given, nearly all actives have AC50 up to about 26 µM); conditions: CellTiter-Glo ATP luminescence
[2] = viability loss in pontine glioma line – cell-based, SU-DIPG-XIII, MIPE4.0, CellTiter-Glo, qHTS, dose response (AID 1347061; cut-off not given, nearly all actives have AC50 up to about 37 µM;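 note: cells exposed to compound for 48 hours before readout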); conditions: CellTiter-Glo ATP luminescence
[3] = viability loss in pontine glioma line – cell-based, JHH-DIPG-1, MIPE4.0, CellTiter-Glo, qHTS, dose response (AID 1347062; cut-off not given, nearly all actives have AC50 up to about 27 µM); conditions: JHH-DIPG-1 viability, CellTiter-Glo ATP luminescence
[4] = viability loss in pontine glioma line – cell-based, SU-DIPG-IV, MIPE4.0, CellTiter-Glo, qHTS, dose response (AID 1347063; cut-off not given, nearly all actives have AC50 up to about 30 µM;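 note: compound exposure lasted 48 hours before the viability readout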); conditions: CellTiter-Glo ATP luminescence
[5] = viability loss in pontine glioma line – cell-based, SU-DIPG-XIII, MIPE5.0, CellTiter-Glo, qHTS, dose response (AID 1347064; cut-off not given, nearly all actives have AC50 up to about 23 µM); conditions: CellTiter-Glo ATP luminescence
[6] = growth inhibition of DIPG cells – cell-based, MIPE4.0 library, CellTiter-Glo luminescence, qHTS (AID 1347066; cut-off not given, nearly all actives have AC50 up to about 30 µM;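 note: cells exposed to compound for 48 hours before readout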); conditions: SU-DIPG-VI viability, CellTiter-Glo ATP luminescence
[7] = JHH-DIPG-1 glioma cell viability, MIPE5.0 library, CellTiter-Glo luminescence, qHTS (AID 1347067; cut-off not given, nearly all actives have AC50 up to about 26 µM;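 note: cells exposed to compound for 48 hours before readout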); conditions: JHH-DIPG-1 glioma viability, CellTiter-Glo ATP luminescence
[8] = growth inhibition of DIPG cells – cell-based, MIPE5.0 library, qHTS (AID 1347068; cut-off not given, nearly all actives have IC50 up to about 30 µM); conditions: SU-DIPG-XXV viability
[9] = growth inhibition, single agent or in combination, cell-based, chromothripsis tumors, cisplatin or BGB combos (AID 1671449); conditions: LFS_MB_P medulloblastoma cells;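 note: cells exposed for 96 hours; 0% = vehicle DMSO and 100% = killing by high DMSO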
[10] = growth inhibition, single agent and combos, cell-based, chromothripsis tumors, cisplatin or BGB combos (AID 1671450); conditions: HDN33 neuroblastoma cells, stronger effect = higher value;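 note: cells exposed to compound for four days; 0% = vehicle DMSO and 100% = cell killing by high DMSO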
[11] = growth inhibition, single agents and combos, ICB984, cell-based, cisplatin or BGB combos, synergistic combos for chromothripsis tumors (AID 1671451; call rule not given here;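 note: cells exposed for 96 hours before readout; 0% = vehicle DMSO and 100% = killing by high DMSO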); conditions: ICB984 medulloblastoma cells, drug combinations, stronger effect = higher value
[12] = growth inhibition, single agents and combos, LFS_MB_1R, cell-based, cisplatin or BGB combos, synergistic combos for chromothripsis tumors (AID 1671452); conditions: LFS_MB_1R medulloblastoma cells, stronger effect = higher value;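 note: cells exposed for 96 hours before readout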
[13] = growth inhibition, single agents and combos, HTB85, cell-based, BGB or cisplatin IC20 combos, synergistic combos for chromothripsis tumors (AID 1671453); conditions: HTB85 osteosarcoma cells, drug combinations, stronger effect = higher value;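 note: cells exposed for 96 hours before readout; 0% = vehicle DMSO and 100% = high DMSO killing control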
[14] = growth inhibition, single agents and combos, CRL2098, cell-based, BGB or cisplatin IC20 combos, synergistic combos for chromothripsis tumors (AID 1671454); conditions: CRL2098 osteosarcoma cells, drug combinations, stronger effect = higher value;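 note: cells exposed for 96 h before readout; 0% = vehicle DMSO and 100% = killing by high DMSO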
[15] = growth inhibition, single agents and combos, HD-MB03, cell-based, BGB or cisplatin IC20 combos, synergistic combos for chromothripsis tumors (AID 1671455; in the data active = inhibition above about 83%;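 note: 0% = vehicle DMSO and 100% = high DMSO as cytotoxic control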); conditions: HD-MB03 medulloblastoma cells, stronger effect = higher value
[16] = growth inhibition, single agents and combos, UWB1.289, cell-based, BGB or cisplatin combos, synergistic combos for chromothripsis tumors (AID 1671456); conditions: UWB1.289 ovarian carcinoma cells, stronger effect = higher value;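 note: cells exposed to compound for four days; 0% = vehicle DMSO and 100% = killing by high DMSO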
[17] = growth inhibition, single agents and combos, LFS_MB_2R, cell-based, cisplatin combos, synergistic combos for chromothripsis tumors (AID 1671457); conditions: LFS_MB_2R medulloblastoma cells, stronger effect = higher value;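 note: cells exposed to compound for four days before readout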
[18] = growth inhibition, MDA-MB-436, cell-based, BGB or cisplatin combos, synergistic combos for chromothripsis tumors (AID 1671458; call rule not given here;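 note: cells exposed for 96 hours; 0% = vehicle DMSO and 100% = killing by high DMSO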); conditions: MDA-MB-436 breast carcinoma growth inhibition, drug combinations, stronger effect = higher value
[19] = UWB1.289_BRCA1 ovarian cancer growth, cell-based, BGB or cisplatin combinations (AID 1671459); conditions: UWB1.289 BRCA1 ovarian carcinoma, drug combinations, stronger effect = higher value
[20] = drug combination toxicity in non-malignant astrocytes – cell-based, BGB or cisplatin IC20 combos, cytotoxicity control for chromothriptic childhood tumor combination screen (AID 1671460); conditions: Human astrocytes, viability inhibition, drug combinations, at 0.5 µM, stronger effect = higher value;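 note: cells exposed to compounds for 96 hours before viability readout; 0% = vehicle and 100% = killing control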
[21] = BT084 cell growth, single and combined drugs, ICGC_MB145, cisplatin and BGB IC40 combos (AID 1671461); conditions: BT084 medulloblastoma cells, drug combinations, stronger effect = higher value;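 note: cells exposed to drugs for 96 hours; 0% = vehicle DMSO and 100% = high DMSO full killing control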
[22] = RCMB18 cell growth, single agent and combined, cisplatin and BGB IC40 combos (AID 1671462); conditions: RCMB18 medulloblastoma cells, stronger effect = higher value;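 note: cells exposed to compound for four days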
[23] = CRL1545 cell growth, single agent and combined, cisplatin and BGB IC20 combos (AID 1671464); conditions: CRL1545 osteosarcoma cells, stronger effect = higher value;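 note: cells exposed to compound for 96 hours before readout; 0% = vehicle DMSO and 100% = high DMSO killing control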
[24] = measured here: combination with BGB IC40, at 0.05 µM
[25] = measured here: with BGB IC20 combination, at 0.5 µM
[26] = measured here: with cisplatin IC20 combination, at 0.5 µM
[27] = measured here: combination with cisplatin, at 0.5 µM
[28] = measured here: combination with cisplatin, at 5 µM

With `CN(C)NC(=O)CCC(=O)O` the outcome [1] was “inactive”, the outcome [2] was “inactive” and the outcome [3] was “inactive”. The outcome [4] was “inactive”, the outcome [5] was “inactive” and the outcome [6] was “inactive”. For the same molecule, the outcome [7] was “inactive”, the outcome [8] was “inactive” and the inhibition ([9]; at 0.5 µM, stronger effect = higher value) was -0.95% (inactive). The inhibition ([9]; measured here: combination with BGB IC20, at 0.005 µM) was -31%, the inhibition ([9]; measured here: combination with BGB IC40, at 0.005 µM) was -30.2% and the inhibition [9, 24] was -24.7%. For the same molecule, the inhibition ([9]; measured here: combination with cisplatin, at 0.5 µM, stronger effect = higher value) was 2.21%, the inhibition ([9]; measured here: combination with cisplatin, at 5 µM, stronger effect = higher value) was -34.9% and the inhibition ([10]; BGB combo, at 5 µM) was -23.5%. For the same molecule, the inhibition ([10]; at 0.5 µM) was -21.4% (inactive), the inhibition ([10]; cisplatin combo, at 5 µM) was -14% and the inhibition [10, 25] was -37.1%. For the same molecule, the inhibition [10, 26] was -10.8%, the inhibition ([10]; single agent, at 5 µM) was -11.1% and the inhibition ([11]; BGB IC20 combo, at 0.005 µM) was -38.4%. For the same molecule, the inhibition ([11]; BGB IC40 combo, at 0.005 µM) was -26.9%, the inhibition ([11]; BGB IC40 combo, at 0.05 µM) was -23.3% and the inhibition ([11]; at 0.5 µM) was -22.7% (inactive). The inhibition ([11]; cisplatin combo, at 0.05 µM) was -27.8%, the inhibition ([11]; cisplatin combo, at 0.5 µM) was -26.2% and the inhibition ([11]; cisplatin combo, at 5 µM) was -3.89%. For the same molecule, the inhibition ([11]; measured here: 5 uM single agent, at 5 µM) was -1.92%, the inhibition ([12]; at 0.5 µM) was -2.69% (inactive) and the inhibition [12, 24] was -23.8%. The inhibition [12, 27] was 18.7%, the inhibition [12, 28] was -7.99% and the inhibition ([13]; at 0.5 µM) was -8.01% (inactive). The inhibition ([13]; measured here: with BGB IC20, at 0.5 µM) was -17.1%, the inhibition ([13]; measured here: with BGB IC20, at 5 µM) was -18.2% and the inhibition ([13]; measured here: with cisplatin IC20, at 0.5 µM) was 10.6%. The inhibition ([13]; measured here: with cisplatin IC20, at 5 µM) was -1.55%, the inhibition ([13]; single agent, at 5 µM) was -16.5% and the inhibition ([14]; at 0.5 µM) was -47.3% (inactive). The inhibition ([14]; measured here: combination with BGB at IC20, at 0.5 µM) was -35.5%, the inhibition ([14]; measured here: combination with cisplatin at IC20, at 0.5 µM) was -70.4% and the inhibition ([15]; at 0.5 µM) was -8.93% (inactive). For the same molecule, the inhibition ([15]; measured here: combo with BGB at IC20, at 0.5 µM) was -16.7%, the inhibition ([15]; measured here: combo with cisplatin at IC20, at 0.5 µM) was -5.27% and the inhibition ([16]; at 0.5 µM) was -6.42% (inactive). For the same molecule, the inhibition ([16]; measured here: inhibition with BGB combination, at 0.05 µM) was -16.9%, the inhibition ([16]; measured here: inhibition with cisplatin combination, at 0.05 µM) was -15.9% and the inhibition ([17]; at 0.5 µM) was -22.3% (inactive). The inhibition [17, 27] was -20.6%, the inhibition [17, 28] was -15.1% and the inhibition ([18]; at 0.5 µM) was -23% (inactive). It also gave an inhibition ([18]; measured here: BGB combination, at 0.5 µM) of -22.6%, an inhibition ([18]; measured here: BGB combination, at 5 µM) of -35.6% and an inhibition ([18]; measured here: cisplatin combination, at 0.5 µM) of -26.7%. For the same molecule, the inhibition ([18]; measured here: cisplatin combination, at 5 µM) was -43.4%, the inhibition ([19]; BGB combination, concentration series, at 5 µM) was -16% and the inhibition ([19]; at 0.5 µM) was -15.1% (inactive). The inhibition ([19]; cisplatin combination, concentration series, at 5 µM) was -31.4%, the inhibition [20] was -16.7% (inactive) and the inhibition ([20]; measured here: combo with BGB IC20) was -24.5%. The inhibition ([20]; measured here: combo with cisplatin IC20) was -4.55%, the inhibition ([21]; at 0.5 µM) was -3.48% (inactive) and the inhibition ([21]; cisplatin combination, at 0.5 µM) was -21.4%. For the same molecule, the inhibition ([21]; cisplatin combination, at 5 µM) was -13.9%, the inhibition ([21]; measured here: BGB IC40 combination 0.05 uM, at 0.05 µM) was -20.2% and the inhibition ([21]; single agent, at 5 µM) was -16.7%. The inhibition ([22]; at 0.5 µM) was -11.5% (inactive), the inhibition ([22]; cisplatin combo, at 5 µM) was 1.98% and the inhibition ([22]; measured here: BGB IC40 combination, at 0.05 µM) was -3.93%. For the same molecule, the inhibition [22, 27] was 15.6%, the inhibition ([22]; single agent, at 5 µM) was -10.2% and the inhibition ([23]; at 0.5 µM) was -22.5% (inactive). It also gave an inhibition [23, 25] of -20%, an inhibition [23, 26] of -25.8% and an inhibition ([23]; single agent, at 0.05 µM) of -6.7%. It also gave an inhibition ([23]; single agent, at 5 µM) of -28%.

— PubChem BioAssay
